Consider one compound from PubChem BioAssay (NCATS).

Assay [1] has as its target Vitamin D3 receptor (Homo sapiens) (UniProt P11473). As to the kind of experiment: qHTS assay for small molecule antagonists of vitamin D receptor signaling (AID 588541; calls by dose curve;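 note: receptor activated by calcitriol during compound treatment; series mostly up to about 77 µM; % is set by controls: 0 for no effect and ±100 for the full control effect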). The method in brief: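 VDR-UAS-bla HEK293T cells in 2% charcoal-stripped FBS were stimulated with 1-alpha,25-dihydroxyvitamin D3 (3 nM final) plus compound for 16 h at 37 C. The beta-lactamase CCF4 readout was normalized to 50 nM agonist and DMSO, and Hill fits gave IC50.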
Background: qHTS replaces the single test concentration by a dilution series.

Assay [2] has the same target. As to the kind of experiment: qHTS assay for small molecule agonists of vitamin D receptor signaling (AID 588543; calls by dose curve;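 note: 0% = DMSO basal and 100% = reference agonist control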). In a few lines:
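Agonist-mode beta-lactamase reporter: HEK293T VDR-UAS-bla cells in charcoal-stripped 2% FBS, compound series 16 h 37 C, CCF4 2 h RT. EC50 from Hill fit, scaled against DMSO and 50 nM calcitriol control.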

The nature of assay [3]: qHTS assay for small molecule agonists of retinoid X receptor alpha signaling (AID 588544). The note with it: HEK293T RXRa-UAS-bla, beta-lactamase reporter, 18 h; 530 nm emission.
Assay [4] has as its target Thyroid hormone receptor beta (Homo sapiens) (UniProt P10828). As to the kind of experiment: qHTS assay for small molecule agonists of thyroid hormone receptor beta signaling (AID 588545; calls by dose curve;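 note: 0% = DMSO only and 100% = 10 nM T3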). In a few lines: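 TR-UAS-bla GripTite HEK 293 cells (2500/well, medium with 2% charcoal/dextran FBS) were treated in agonist mode for 18 h at 37 C, titrated. Beta-lactamase was read by CCF4 ratio after 2 h; normalized to 10 nM T3 (100%) and DMSO, Hill-fitted for EC50 and efficacy.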

The nature of assay [5]: qHTS assay for small molecule antagonists of retinoid X receptor alpha signaling (AID 588546; active = well fitted inhibition curve with a large enough effect in the signal ratio, with a control signal flat, not every such curve was filed as active; the % refers to the signal ratio;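 note: cells stimulated with 9-cis-retinoic acid as agonist; % is set by controls: 0 for no effect and ±100 for the full control effect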). To be noted: HEK293T RXRa-UAS-bla, beta-lactamase ratio, antagonist mode; measured here: W530 green channel, cytotoxicity proxy. The method in brief:
(§1)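 Beta-lactamase reporter inhibition, read as CCF4 fluorescence ratio (ex 405, em 460/530 nm) after 2 h at RT. HEK293T UAS-bla cells, 2500/well, were stimulated with 9-cis-RA at 500 or 100 nM final alongside test compound for 18 h at 37 C.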

For assay [6], the target named is Retinoic acid receptor RXR-alpha (Homo sapiens) (UniProt P19793). The description is as above. To be noted: HEK293T RXRa-UAS-bla, beta-lactamase ratio, antagonist mode. The method in brief: as §1
Chain of Retinoic acid receptor RXR-alpha (Homo sapiens) (P19793 whole entry, looked up): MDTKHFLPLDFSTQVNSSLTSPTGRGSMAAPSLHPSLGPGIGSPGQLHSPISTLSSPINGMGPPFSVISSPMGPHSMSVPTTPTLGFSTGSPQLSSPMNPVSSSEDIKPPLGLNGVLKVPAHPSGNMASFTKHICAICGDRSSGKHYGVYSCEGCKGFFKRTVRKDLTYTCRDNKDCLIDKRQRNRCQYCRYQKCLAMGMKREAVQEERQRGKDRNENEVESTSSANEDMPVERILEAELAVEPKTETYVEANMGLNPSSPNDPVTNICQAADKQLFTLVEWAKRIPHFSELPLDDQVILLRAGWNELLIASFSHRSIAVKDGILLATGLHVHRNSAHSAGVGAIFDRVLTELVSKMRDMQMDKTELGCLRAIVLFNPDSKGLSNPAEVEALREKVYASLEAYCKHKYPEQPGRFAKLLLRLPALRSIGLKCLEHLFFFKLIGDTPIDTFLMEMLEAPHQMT
For assay [7], the target named is Thyroid hormone receptor beta (Homo sapiens) (UniProt P10828). As to the kind of experiment: qHTS assay for small molecule antagonists of thyroid hormone receptor beta signaling (AID 588547; active = well fitted inhibition curve with a large enough effect in the signal ratio, with a control signal flat, not every such curve was filed as active; the % refers to the signal ratio;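 note: cells stimulated with 0.4 nM T3 agonist during compound exposure; series mostly up to about 77 µM; % is set by controls: 0 for no effect and ±100 for the full control effect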). To be noted: TR-UAS-bla HEK293, beta-lactamase ratio, antagonist mode, 18 h. In a few lines: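 TR-UAS-bla GripTite HEK293 cells in 2% charcoal/dextran FBS medium; compounds 0.59 nM to 92 uM with T3 at 0.4nM final, 18 h at 37 C. Beta-lactamase read by CCF4 fluorescence (460/530 nm); Hill fits gave IC50 and efficacy.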
Chain of Thyroid hormone receptor beta (Homo sapiens) (P10828 whole entry, looked up): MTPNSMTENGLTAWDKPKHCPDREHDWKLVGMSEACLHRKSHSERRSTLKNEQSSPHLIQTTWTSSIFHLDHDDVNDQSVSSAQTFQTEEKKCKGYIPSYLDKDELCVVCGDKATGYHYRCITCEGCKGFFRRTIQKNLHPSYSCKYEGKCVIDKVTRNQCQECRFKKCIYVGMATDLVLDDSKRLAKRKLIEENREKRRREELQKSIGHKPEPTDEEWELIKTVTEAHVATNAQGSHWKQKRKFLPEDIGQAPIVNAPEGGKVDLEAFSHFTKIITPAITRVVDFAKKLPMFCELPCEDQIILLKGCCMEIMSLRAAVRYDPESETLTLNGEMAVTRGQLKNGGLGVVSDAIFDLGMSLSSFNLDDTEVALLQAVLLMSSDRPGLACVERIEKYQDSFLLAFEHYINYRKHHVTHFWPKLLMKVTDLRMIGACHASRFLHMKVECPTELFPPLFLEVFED

Assay [8] is described as follows: qHTS assay for small molecule agonists of the antioxidant response element (ARE) signaling pathway (AID 651741; active = well fitted activation curve with a large enough effect in the signal ratio; the % refers to the signal ratio; note: % of control where 0% means no effect). The method in brief: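 HepG2 ARE-bla reporter cells, 2,000/well; 5 h settle at 37 C/5% CO2; compound pin transfer (23 nL, DMSO); 16 h at 37 C; LiveBLAzer B/G FRET substrate, 2 h RT; fluorescence intensity read.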
Assay [9] can be described thus: qHTS assay for small molecule activators of the p53 signaling pathway (AID 651743; active = well fitted activation curve with a large enough effect in the signal ratio, not every such curve was filed as active; the % refers to the signal ratio; note: series mostly up to about 92 µM; % of control where 0% means no effect). To be noted: HCT-116 p53RE-bla, beta-lactamase FRET ratio, 16 h; activation: stronger effect = higher value. The method in brief: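 Reporter: beta-lactamase driven by p53 response elements, stably integrated in HCT-116 cells. Cells seeded at 4,000/well, 5 h preincubation, compound (DMSO) 16 h at 37 C; B/G FRET substrate 2 h RT; fluorescence intensity read.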

Assay [10] is described as follows: qHTS assay for small molecule activators of the nuclear factor-kappa B (NF-kB) signaling pathway (AID 651749; active = well fitted activation curve with a large enough effect in the signal ratio; the % refers to the signal ratio; note: series mostly up to about 77 µM; % of control where 0% means no effect). The note with it: NF-kB-bla ME-180 cells, beta-lactamase FRET ratio, 16 h; activation: stronger effect = higher value. The method in brief: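 NF-kB-bla ME-180 cells, 2,000/well; 23 nL compound or DMSO pinned; 16 hr, 37C/5% CO2; beta-lactamase FRET read-out.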
Assay [11] is described as follows: qHTS assay for small molecule disruptors of the mitochondrial membrane potential - 5 hr assay (AID 651755; calls by dose curve; note: % is set by controls: 0 for no effect and ±100 for the full control effect; nearly all actives have a fitted effect of over 40% in size). In a few lines: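 Read-out: ratiometric Mito-MPS fluorescence, green monomer (ex 490/em 535) vs red mitochondrial aggregate (ex 540/em 590). HepG2 cells treated 5 hr at 37C before 30 min dye loading.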
Assay [12] concerns the target Tumor necrosis factor (Homo sapiens) (UniProt P01375). Description: qHTS assay to identify small molecules that stimulate Tumor Necrosis Factor-alpha (TNF-alpha) secretion (AID 651757; active = well fitted curve in the direction sought with a large enough effect in the signal ratio; the % refers to the signal ratio; note: 0% is about no effect). The method in brief: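 Using 3000 THP-1 cells per well, compounds and controls were applied for 17 hrs at 37 C. Detection followed with two labeled anti-TNF-alpha antibodies (cryptate donor, XL665 acceptor) for 3 hr at room temperature, measured by TR-FRET.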

A short description of assay [13]: qHTS assay to identify small molecules that stimulate interleukin-8 (IL-8) secretion (AID 651758; active = well fitted activation curve with a large enough effect in the signal ratio; the % refers to the signal ratio; note: 0% is about no effect). The method in brief:
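Compounds are added to THP-1 cells (2000 per well) and left 16 hrs at 37 C. A labeled anti-IL-8 antibody pair is then added, and IL-8 secretion is measured by time-resolved FRET after 1-3 hrs at room temperature.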

Assay [14] addresses Peroxisome proliferator-activated receptor alpha (Homo sapiens) (UniProt Q07869). As to the kind of experiment: qHTS assay for small molecule agonists of the peroxisome proliferator-activated receptor alpha (PPARalpha) signaling pathway (AID 651778). Note: % of control where 0% means no effect. To be noted: PathHunter PPARalpha complementation, chemiluminescence, 6 h; stronger effect = higher value. The method in brief: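 Enzyme-fragment complementation assay in which ligand-bound PPARalpha translocates and forms an active enzyme that generates chemiluminescence. Cells were plated overnight, exposed to compound for 6 hr at 37 C, and then given detection reagent for 60 min at room temperature.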

The nature of assay [15]: qHTS assay for small molecule agonists of the antioxidant response element (ARE) signaling pathway measured by Nrf2-dependant transcriptional activity (AID 720636; active = well fitted curve in the direction sought with a large enough effect in the repeat runs; an effect the other way counts as inactive or inconclusive;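 note: HepG2 cells with an ARE-driven luciferase reporter; % of control where 0% means no effect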). The method in brief: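 In HepG2 cells engineered with an Nrf2-responsive luciferase gene, ARE induction was quantified as luminescence after 16 hr compound treatment at 37 C.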
The nature of assay [16]: qHTS assay for small molecule antagonists of the retinoid-related orphan receptor gamma (ROR-gamma) signaling pathway - cell viability counter screen (AID 720652; active = well fitted curve in the direction sought with a large enough effect in the repeat runs; an effect the other way counts as inactive or inconclusive;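 note: CHO reporter cells with doxycycline-induced ROR-gamma expression; series mostly up to about 92 µM; compound exposure lasted 16 hr before ATP read; % is set by controls: 0 for no effect and ±100 for the full control effect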). In a few lines:
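ATP-based viability readout in the ROR-gamma reporter CHO cells after 16 hr compound exposure under doxycycline induction.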

A short description of assay [17]: qHTS assay for small molecule agonists of the antioxidant response element (ARE) signaling pathway measured by Nrf2-dependant transcriptional activity - cell viability counter screen (AID 720653; active = well fitted curve in the direction sought with a large enough effect in the repeat runs; an effect the other way counts as inactive or inconclusive; note: % is set by controls: 0 for no effect and ±100 for the full control effect). To be noted: ARE-bla HepG2 viability, CellTiter-Glo ATP luminescence, 16 h; stronger effect = lower value. The method in brief: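 ARE-bla HepG2 cells treated with compounds for 16 h at 37C; this counter screen measures viability as intracellular ATP by CellTiter-Glo luminescence after 30 min at room temperature.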

The nature of assay [18]: qHTS assay for cell viability of HEK293 cells (AID 743288). Note: % is set by controls: 0 for no effect and ±100 for the full control effect; nearly all actives have a fitted effect of over 50% in size. To be noted: ATP luminescence (CellTiter-Glo), 18 h; max response: stronger effect = lower value. The method in brief:
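Readout is luciferase-coupled ATP content (CellTiter-Glo luminescence, 30 min room temperature) as a measure of metabolically competent cells. Parental HEK293 cells were plated 5 h or more before compound addition, then treated 18 h at 37 C.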

A short description of assay [19]: qHTS assay for cell viability of the p53RE-bla HCT-116 cell line (AID 743292). Note: % is set by controls: 0 for no effect and ±100 for the full control effect; nearly all actives have a fitted effect of over 55% in size. The method in brief: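 Intracellular ATP of p53RE-bla HCT-116 cells measured by luciferase luminescence following 16 h compound incubation at 37 C; DMSO-only wells served as vehicle controls.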
Assay [20] deals with Rap guanine nucleotide exchange factor 3 (Homo sapiens) (UniProt O95398). Description: Confirmatory qHTS for agonist of cAMP-regulated guanine nucleotide exchange factor 3 (EPAC1) (AID 1645881).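 Note: EPAC1 catalysed release of BODIPY-GDP from Rap1B seen as fluorescence loss; 100% = effect of cAMP agonist control; nearly all actives have a fitted effect of over 75% in size.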
Chain of Rap guanine nucleotide exchange factor 3 (Homo sapiens) (O95398 whole entry, looked up): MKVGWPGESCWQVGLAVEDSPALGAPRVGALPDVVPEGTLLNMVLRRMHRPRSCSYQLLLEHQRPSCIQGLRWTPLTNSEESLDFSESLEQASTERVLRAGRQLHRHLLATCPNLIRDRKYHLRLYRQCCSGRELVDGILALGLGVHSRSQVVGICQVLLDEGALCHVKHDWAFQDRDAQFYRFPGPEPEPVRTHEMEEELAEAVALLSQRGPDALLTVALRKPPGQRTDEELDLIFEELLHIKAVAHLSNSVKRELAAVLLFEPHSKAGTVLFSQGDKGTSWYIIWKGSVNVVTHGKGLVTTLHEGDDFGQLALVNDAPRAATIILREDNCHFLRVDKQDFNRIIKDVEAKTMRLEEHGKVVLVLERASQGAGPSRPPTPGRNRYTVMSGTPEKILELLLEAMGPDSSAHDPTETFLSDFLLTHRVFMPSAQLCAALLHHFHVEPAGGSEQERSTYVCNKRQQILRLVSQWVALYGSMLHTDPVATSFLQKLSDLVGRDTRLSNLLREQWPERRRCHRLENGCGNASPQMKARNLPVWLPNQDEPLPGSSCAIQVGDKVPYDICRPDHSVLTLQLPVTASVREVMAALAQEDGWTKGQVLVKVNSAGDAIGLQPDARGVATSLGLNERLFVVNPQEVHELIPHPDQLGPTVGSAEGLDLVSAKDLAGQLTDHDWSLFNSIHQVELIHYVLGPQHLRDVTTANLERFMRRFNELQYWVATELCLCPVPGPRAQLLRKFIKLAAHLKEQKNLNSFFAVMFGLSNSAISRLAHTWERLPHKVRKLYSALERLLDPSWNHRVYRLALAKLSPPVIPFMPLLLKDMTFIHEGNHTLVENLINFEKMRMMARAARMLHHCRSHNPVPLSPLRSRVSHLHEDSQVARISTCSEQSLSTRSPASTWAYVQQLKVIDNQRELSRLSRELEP
Assay [21] has as its target Rap guanine nucleotide exchange factor 4 (Homo sapiens) (UniProt Q8WZA2). As to the kind of experiment: Confirmatory qHTS for agonist of cAMP-regulated guanine nucleotide exchange factor 4 (EPAC2) (AID 1645884).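 Note: nucleotide exchange releases bodipy-GDP from Rap1 and this lowers its fluorescence; % is set by controls: 0 for no effect and ±100 for the full control effect; nearly all actives have a fitted effect of over 65% in size.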
For assay [22], the target named is Nuclear receptor subfamily 1 group I member 2 (Rattus norvegicus) (UniProt Q9R1A7). Description: qHTS assay for small molecule activators of the rat pregnane X receptor (rPXR) signaling pathway (AID 651751; call rule not given here; note: 0% is about no effect). The note with it: rPXR reporter cells, luciferase (One-Glo), 24 h.
Chain of Nuclear receptor subfamily 1 group I member 2 (Rattus norvegicus) (Q9R1A7 whole entry, looked up): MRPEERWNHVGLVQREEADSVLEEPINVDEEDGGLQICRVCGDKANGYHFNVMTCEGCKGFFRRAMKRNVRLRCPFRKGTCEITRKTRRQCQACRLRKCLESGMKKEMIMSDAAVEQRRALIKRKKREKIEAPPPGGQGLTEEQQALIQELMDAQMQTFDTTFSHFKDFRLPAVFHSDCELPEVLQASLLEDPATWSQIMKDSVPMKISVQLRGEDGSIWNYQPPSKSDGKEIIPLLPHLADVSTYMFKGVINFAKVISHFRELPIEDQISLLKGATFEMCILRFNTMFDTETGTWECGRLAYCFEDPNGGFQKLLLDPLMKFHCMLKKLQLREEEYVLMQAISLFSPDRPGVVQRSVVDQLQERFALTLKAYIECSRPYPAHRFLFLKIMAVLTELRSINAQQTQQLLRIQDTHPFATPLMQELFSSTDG
A short description of assay [23]: qHTS assay for small molecule activators of the human pregnane X receptor (PXR) signaling pathway (AID 720659; call rule not given here; note: 0% is about no effect).

Molecules are shown by their SMILES. Several values for one entry are separate records, joined by “and”; a condition that tells them apart may be missing. Equal entries are not always repeated. Inconclusive results are not listed. Activity calls are given as the source filed them. Unless noted, calls come from the whole dose curve; as a rule, active = well fitted curve in the direction sought with a large enough effect; inconclusive = small, poorly fitted or top-dose-only effect, or another doubt; inactive = no such curve, though single readings can be large; an effect the other way counts as inactive or inconclusive.

Chain of Vitamin D3 receptor (Homo sapiens) (P11473 whole entry, looked up): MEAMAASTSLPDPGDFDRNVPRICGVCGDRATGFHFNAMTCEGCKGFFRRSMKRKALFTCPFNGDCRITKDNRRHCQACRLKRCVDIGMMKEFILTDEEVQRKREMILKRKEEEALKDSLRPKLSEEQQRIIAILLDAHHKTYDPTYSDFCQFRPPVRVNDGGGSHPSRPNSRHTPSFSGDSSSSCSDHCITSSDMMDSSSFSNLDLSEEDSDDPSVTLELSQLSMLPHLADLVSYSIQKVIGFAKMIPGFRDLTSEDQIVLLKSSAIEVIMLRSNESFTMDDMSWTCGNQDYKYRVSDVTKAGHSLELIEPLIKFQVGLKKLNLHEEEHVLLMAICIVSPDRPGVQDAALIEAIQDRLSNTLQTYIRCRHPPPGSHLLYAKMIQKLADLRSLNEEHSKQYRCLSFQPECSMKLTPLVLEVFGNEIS
Chain of Peroxisome proliferator-activated receptor alpha (Homo sapiens) (Q07869 whole entry, looked up, the tested form may be a part): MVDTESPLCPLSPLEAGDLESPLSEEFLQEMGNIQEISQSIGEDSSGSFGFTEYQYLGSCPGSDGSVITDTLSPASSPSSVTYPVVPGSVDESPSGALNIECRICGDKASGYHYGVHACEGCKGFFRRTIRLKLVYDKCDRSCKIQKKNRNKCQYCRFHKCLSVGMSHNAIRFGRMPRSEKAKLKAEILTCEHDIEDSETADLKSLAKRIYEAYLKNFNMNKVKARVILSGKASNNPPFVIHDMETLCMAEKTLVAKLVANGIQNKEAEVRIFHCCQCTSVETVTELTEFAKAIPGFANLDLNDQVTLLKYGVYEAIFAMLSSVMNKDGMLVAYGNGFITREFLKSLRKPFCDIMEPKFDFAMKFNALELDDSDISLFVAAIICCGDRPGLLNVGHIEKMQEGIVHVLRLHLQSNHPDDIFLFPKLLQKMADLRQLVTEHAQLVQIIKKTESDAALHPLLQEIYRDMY
Chain of Tumor necrosis factor (Homo sapiens) (P01375 whole entry, looked up): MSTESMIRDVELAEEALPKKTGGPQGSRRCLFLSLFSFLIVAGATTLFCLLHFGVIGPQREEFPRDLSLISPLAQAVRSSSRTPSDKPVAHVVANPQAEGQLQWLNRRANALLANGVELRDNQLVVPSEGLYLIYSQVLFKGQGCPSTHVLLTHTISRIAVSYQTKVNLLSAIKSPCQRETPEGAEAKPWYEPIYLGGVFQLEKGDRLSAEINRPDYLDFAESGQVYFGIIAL
Chain of Rap guanine nucleotide exchange factor 4 (Homo sapiens) (Q8WZA2 whole entry, looked up): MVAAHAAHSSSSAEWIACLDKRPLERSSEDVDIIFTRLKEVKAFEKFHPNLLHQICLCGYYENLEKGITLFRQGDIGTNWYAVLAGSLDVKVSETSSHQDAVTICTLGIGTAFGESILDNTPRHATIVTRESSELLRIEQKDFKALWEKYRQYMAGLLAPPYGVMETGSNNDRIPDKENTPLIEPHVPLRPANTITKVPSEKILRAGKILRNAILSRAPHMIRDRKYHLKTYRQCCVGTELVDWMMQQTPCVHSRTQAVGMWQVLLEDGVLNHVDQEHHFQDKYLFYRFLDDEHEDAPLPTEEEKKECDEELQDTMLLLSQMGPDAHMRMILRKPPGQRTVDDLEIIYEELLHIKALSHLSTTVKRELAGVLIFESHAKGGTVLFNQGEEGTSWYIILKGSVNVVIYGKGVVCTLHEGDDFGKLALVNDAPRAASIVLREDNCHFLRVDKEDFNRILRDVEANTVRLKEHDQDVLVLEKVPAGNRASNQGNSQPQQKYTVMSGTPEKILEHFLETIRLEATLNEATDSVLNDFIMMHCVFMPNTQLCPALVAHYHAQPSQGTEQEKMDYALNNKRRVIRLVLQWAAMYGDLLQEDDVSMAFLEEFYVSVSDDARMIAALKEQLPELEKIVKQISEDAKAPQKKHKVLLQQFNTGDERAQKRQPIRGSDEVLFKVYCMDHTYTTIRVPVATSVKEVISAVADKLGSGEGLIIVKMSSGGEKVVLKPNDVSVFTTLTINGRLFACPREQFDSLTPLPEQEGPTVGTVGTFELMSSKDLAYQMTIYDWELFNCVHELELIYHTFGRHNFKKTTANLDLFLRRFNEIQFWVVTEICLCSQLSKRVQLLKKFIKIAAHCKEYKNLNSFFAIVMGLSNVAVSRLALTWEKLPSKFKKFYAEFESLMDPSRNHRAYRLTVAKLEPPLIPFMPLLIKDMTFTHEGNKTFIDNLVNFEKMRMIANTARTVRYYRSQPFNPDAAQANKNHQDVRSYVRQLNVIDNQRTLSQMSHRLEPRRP

For `CCCCOC(=O)c1ccccc1C(=O)OCCCC`, the compound was classed as inactive in [1], in assay [2], in [4], in assay [12], in assay [15] and in assay [23]. Besides, the max response in assay [3] is -8.82% and -0.286%; in assay [5] it was -3.09%; in assay [6], -10.9% (inactive); in assay [14] it was -1.47% (inactive) and -0.868% (inactive); in assay [17], -12.7% (inactive) and 12.7% (inactive); in [18] it was -1.27% (inactive) and -9.6% (inactive). In addition, the max response in assay [22] was 4.96% (inactive) and 5.3% (inactive). Also, in assay [7], the activity change % (negative = inhibition) is 17.1% (inactive) and -3.92% (inactive). Also, the Potency result in [8], in assay [11], in assay [13], in assay [16], in assay [19] and in assay [20] was “inactive” in each case. Besides, in assay [21], the Potency entry was “inactive”. The activation in assay [9] is -2.51% (inactive) and -0.006% (inactive); in [10], -1.75% (inactive) and -1.98% (inactive).
